Active and inactive are the calls of the source. The rule behind the calls is not given here.

The results in this text go back to PubChem BioAssay.

Assay [1] is described as follows: Brca1-Bard1 BiLC signal decrease – luminescence, single concentration, counter-screen for Mdm2/MdmX interaction inhibitor project, confirmation (AID 504668). The settings on record: Brca1/Bard1 bimolecular luciferase complementation counterscreen, at 8 µM, stronger effect = higher value.
The target of assay [2] is PEG-3 (UniProt Q6IN02). Nature of the assay: inhibition of PEG-3 promoter-driven reporter – cell-based, HeLa, luciferase, CREF/GAPDH counter-screen panel, dose response (AID 624167). The settings on record: CREF/GAPDH counter-screens; HeLa PEG-Prom luciferase reporter, overnight, run 1, dose range 1, at 100 µM (top of the series) unless noted.
Sequence of PEG-3 (Q6IN02 whole entry, looked up): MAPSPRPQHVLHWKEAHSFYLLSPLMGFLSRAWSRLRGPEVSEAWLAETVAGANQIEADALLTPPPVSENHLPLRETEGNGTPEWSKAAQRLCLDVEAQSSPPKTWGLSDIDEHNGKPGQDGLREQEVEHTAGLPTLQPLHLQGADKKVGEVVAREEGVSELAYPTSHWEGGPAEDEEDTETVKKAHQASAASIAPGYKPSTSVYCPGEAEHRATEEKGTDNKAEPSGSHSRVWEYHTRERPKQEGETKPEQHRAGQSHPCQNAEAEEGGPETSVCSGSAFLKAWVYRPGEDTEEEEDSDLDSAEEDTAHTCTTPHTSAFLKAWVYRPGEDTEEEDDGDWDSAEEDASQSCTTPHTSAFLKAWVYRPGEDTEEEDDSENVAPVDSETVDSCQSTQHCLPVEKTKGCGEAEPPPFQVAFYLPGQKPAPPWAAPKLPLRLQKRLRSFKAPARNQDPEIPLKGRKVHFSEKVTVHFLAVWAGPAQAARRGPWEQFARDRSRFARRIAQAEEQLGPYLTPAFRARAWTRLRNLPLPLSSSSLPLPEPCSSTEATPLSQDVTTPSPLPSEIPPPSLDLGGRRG
Assay [3] addresses PEG-3 (UniProt Q6IN02). The description is as above. The settings on record: CREF/GAPDH counter-screens; HeLa PEG-Prom luciferase reporter, overnight, run 2, dose range 1, at 100 µM (top of the series) unless noted. (In general: Counterscreens check selectivity or assay interference.)
Assay [4] relates to Rat fibroblasts (CREF). Described as above. The settings on record: CREF/GAPDH counter-screens; run 1, dose range 1, at 100 µM (top of the series).
The test system of assay [5] is Rat fibroblasts (CREF). Described as above. The settings on record: CREF/GAPDH counter-screens; run 2, dose range 1, at 100 µM (top of the series).

On to `Cc1cc(C(=O)CCl)c(C)n1CCc1ccc(Cl)cc1`, for which, in assay [1], the inhibition (as a rule, the change of the read-out against control, counted positive when it falls) is 30.7% (active).

`Cc1cc(C(=O)COC(=O)C2=COCCO2)c(C)n1-c1ccccc1`: the inhibition in assay [1] was 31.6% (active); with PEG-3 [2] it was 101%; with PEG-3 [3], 101%.

For the compound `O=C(N/N=C\c1c(O)ccc2ccccc12)c1cncc(Br)c1`, the inhibition in assay [1] was 26.8% (active); with PEG-3 [2] it was 82.3%; with PEG-3 [3], 79.4%; in the assay with Rat fibroblasts (CREF) [4] it was 78.3%; with Rat fibroblasts (CREF) [5] it was 79.5%.

Regarding `Cc1ccc2oc(/N=C(\N)NC(=O)C(C)(C)C)nc2c1`, the inhibition is 31.8% (active) in assay [1]; 98% with PEG-3 [2]; 94.5% with PEG-3 [3]; 82.5% in the assay on Rat fibroblasts (CREF) [4]; 79.9% in the assay with Rat fibroblasts (CREF) [5].

For the compound `CC(C)(c1ccccc1)c1ccc(OCC(O)CNC2CCN(Cc3ccccc3)CC2)cc1` (configuration not stated), the inhibition in assay [1] was 35.2% (active); in the assay with PEG-3 [2], 102%; in the assay with PEG-3 [3], 98.9%.

For `C=CCc1cccc(/C=N/NC(=O)C(C)Nc2cccc(C)c2)c1O` (configuration not stated), the inhibition in assay [1] is 34.9% (active); in the assay with PEG-3 [2], 60.8%; with PEG-3 [3], 62%; in the assay with Rat fibroblasts (CREF) [4], 39.7%; with Rat fibroblasts (CREF) [5], 47.8%.

Turning to `COc1cccc(/C=N/NC(=O)c2c(C)nc3ccc(Cl)cn23)c1O`, the inhibition in assay [1] is 34.5% (active); with PEG-3 [2], 59.6%; with PEG-3 [3], 61.9%; in the assay with Rat fibroblasts (CREF) [4], 44.7%; in the assay with Rat fibroblasts (CREF) [5] it was 46.7%.

As to `CC(C)c1ccc(-c2nc3ccccc3s2)cc1`, the inhibition in assay [1] is 35.8% (active); with PEG-3 [2], 99.1%; with PEG-3 [3] it was 99.1%.

Take `O=C(Nc1ccc([N+](=O)[O-])cc1)C(=O)Nc1cccc(C(=O)O)c1`: the inhibition in assay [1] is 31% (active); with PEG-3 [2], 92.5%; with PEG-3 [3] it was 95%; in the assay with Rat fibroblasts (CREF) [4], 97.5%; in the assay with Rat fibroblasts (CREF) [5], 96.8%.

Consider `COc1ccc(/C=C2/SC(=S)N(CCCC(=O)Nc3ccc(O)cc3)C2=O)cc1OC`, for which the inhibition in assay [1] is 29.9% (active).

Regarding `COc1cc(/C=C/c2ccc3cccc(O)c3n2)c(Br)cc1O`, the inhibition was 29.2% (active) in assay [1], 99.5% with PEG-3 [2] and 96.1% in the assay with PEG-3 [3].

As to `CCN(CC)c1ccc2nc3ccc(N)cc3[n+](-c3ccccc3)c2c1`, the inhibition was 23.6% (active) in assay [1], 101% with PEG-3 [2] and 102% with PEG-3 [3].
